Source: PubChem BioAssay
Most compounds without a hit are left out; they make up all but 6.9% or so of the library.
JNK3 inh: blocks human JNK3 kinase activity | inhibition, % at 8 µM | 0.61% of 60,000 active | P53779 | purified JNK3 kinase activity, HTS; in the data active means inhibition above about 17%;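 further: 0% = DMSO and 100% = reference inhibitor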
Her2 expr inh: lowers expression of human Her2 kinase; SKBR-3 HER2 protein level, AlphaScreen, 18-24 h; active compounds read low; HER2 level % of control, % at 10 µM; 0.69% of 65,000 active; AID 645;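 active means HER2 level under 5% of the carrier-only control; inconclusive means no clear call, values can overlap the other calls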;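 further: 100% = DMSO carrier and 0% = 500 nM PU-H71 HSP90 inhibitor; lower value means stronger loss of Her2 protein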
M1 antagonist: blocks the rat M1 muscarinic receptor response to acetylcholine; P08482; CHO-M1 cells, Fluo-4 calcium, ACh EC80 antagonist mode; active compounds read low; B-score at 10 µM; 3.4% of 64,000 active; AID 628;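 active means calcium fluorescence response, raw or row-and-column corrected B-score, differing from the plate sample mean either way at a set confidence level, mostly lower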
FXIIa inh mix: blocks human factor XIIa in pooled compound mixtures; purified FXIIa, fluorogenic substrate; AID 684; 0.2% of 62,000 active; P00748; inhibition, % at 5 µM;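 further: 0% = enzyme without compound and 100% = no enzyme blank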
M1 ag: activates the M1 muscarinic receptor; 3% of 64,000 active; B-score at 10 µM; AID 626; CHO-M1 cells, Fluo-4 calcium fluorescence, agonist mode; active compounds read high;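 active means fluorescence rise, raw or as B-score row- and column-corrected plate score, outside the 99.7% band of its plate's samples, either direction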
FXIa inh mix: inhibitors of human coagulation factor XIa, pooled mixtures; purified FXIa, fluorogenic substrate; 0.19% of 62,000 active; AID 680; P03951; inhibition, % at 5 µM;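 further: each value is inhibition by a whole ten-compound pool holding the compound; 0% = enzyme with no mixture and 100% = wells lacking enzyme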
M1 ag confirm: confirmation of rat M1 muscarinic receptor agonists. CHO-M1 cells, Fluo-4 calcium fluorescence, agonist mode; actives lie on both sides. 19% of 1,700 active. AID 1488. fluorescence change (max-min) at 10 µM. shares compounds with M1 ag;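 active means fluorescence change differs from the solvent-only DMSO control mean at a set confidence level in both duplicate runs; inconclusive means differs from solvent-only control mean in just one of two runs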;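 further: an EC20 dose of acetylcholine follows compound addition during the same imaging run; raw fluorescence intensity difference in instrument units with no normalization to controls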
M4 ag counter: counter-screen for M1 agonists: activity at rat M4 receptor. shares compounds with M1 ag. CHO M4/Gqi5 cells, Fluo-4 calcium fluorescence, agonist mode; actives lie on both sides. fluorescence change (max-min) at 10 µM. 9% of 1,700 active. AID 1741;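 active means fluorescence change differing from the plate's solvent-only control wells at 99.7% confidence in both duplicates, whether higher or lower; inconclusive means differs from solvent controls in only one of two duplicates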
Numbers without * were called inactive; ? = inconclusive; · = no result given. Unless noted, no stated cut-off is given here; in the data, active means inhibition above about 20% (passing the limit was not always enough); inactive means the rest.

SMILES	JNK3 inh	Her2 expr inh	M1 antagonist	FXIIa inh mix	M1 ag	FXIa inh mix	M1 ag confirm	M4 ag counter
Cc1c(Nc2nc3ccccc3nc2N2CCN(c3ccccc3)CC2)c(=O)n(-c2ccccc2)n1C	5.1	93.6	-0.607	-16.6	3.57*	8.1	-7.75	-10.8
CCOC(=O)C1C(=O)CC(C)(O)C(C(=O)OCC)C1/C=C/c1ccccc1 (stereo not given)	7.3	109.6	-0.696	12.3	2.86*	2.3	-0.938	-2.79
Fc1ccc(Br)cc1C1C=C(c2cccnc2)Nc2ncnn21 (stereo not given)	1.2	76.4	0.428	3.0	-1.48	0.4	·	·
CSc1cccc(NS(=O)(=O)c2cccs2)c1	-13.3	102.7	0.95	-1.3	2.79*	9.7	-28.2*	-56.8
CCCCCNC(=O)c1c(N)n(/N=C/c2ccco2)c2nc3ccccc3nc12	-6.2	50.6	-0.409	·	-0.718	·	·	·
O=C(CSc1nnc(Cc2cccs2)n1C1CCCCC1)N1CCCc2ccccc21	0.1	101.1	-2.15*	8.9	3*	13.5	-8.92	-21.2
O=c1[nH]c(CSc2nnc(-c3ccncc3)n2Cc2ccco2)nc2ccccc12	0.0	112.9	0.884	-16.8	1.17	2.9	·	·
CCOC(=O)N1CCC(NC(=O)c2cc3c(=O)n(C)c4ccccc4c3n2C)CC1	1.0	108.3	6.57e-05	-23.4	2.05*	19.7	?	-25.2
Cc1cc(C)cc(NC(=O)C2CCCN(c3nc(C)cc(C)n3)C2)c1 (stereo not given)	-5.5	95.9	0.2	3.0	0.522	1.0	·	·
O=C(C1CC1(c1ccccc1)c1ccccc1)N1CCOCC1 (stereo not given)	-0.3	79.5	-0.0299	9.0	-2.75*	8.2	-16.3	-43.8
COc1ccccc1N1CCN(CC(O)c2ccc3cc[nH]c3c2)CC1 (stereo not given)	7.6	104.6	0.0607	17.8	-1.42	1.1	·	·
CCCCN(C)C(=O)c1oc2ccc(S(=O)(=O)N3CCCCCC3)cc2c1C	0.6	141.9	-1.1	-1.1	0.594	-2.1	·	·
Cc1cc(=O)[nH]c(Nc2c(C)n(C)n(-c3ccccc3)c2=O)n1	-10.5	100.3	1.29	1.4	-0.45	2.5	·	·
O=C(CN1CCN(c2ccccc2)CC1)N1CCN(c2ccccc2)CC1	4.2	91.8	-0.804	6.4	1.1	4.6	·	·
C=CCn1c(SCc2nc3ccccc3c(=O)[nH]2)nnc1-c1cc2cc(Cl)ccc2o1	-2.3	3.3*	0.44	7.8	0.284	-2.0	·	·
O=C(Nc1cccc(-c2cn3cccnc3n2)c1)c1ccc2c(c1)OCO2	·	91.9	0.722	5.8	3*	10.1	?	?
CCOC(=O)N1CCN(c2ncnc3c2[nH]c2ccc(OC)cc23)CC1	-6.1	117.3	0.0299	4.1	2.11*	-0.7	?	-60.7
Cc1ccc(OC(C)c2nnc(N)s2)cc1Cl (stereo not given)	-0.1	78.7	-0.0924	-3.5	2.46*	24.1	-19.5*	-58.4
COc1ccc(C2(CNC(=O)CCC(=O)O)CCCC2)cc1	8.6	107.3	0.397	-2.5	-0.581	-3.2	·	·
C=CCn1c(N(C)C)nc2c1c(=O)[nH]c(=O)n2C	-4.6	99.1	-0.00471	7.0	0.0161	6.6	·	·
O=C(Nc1nnc(-c2ccccc2Cl)o1)c1cccnc1	10.6	46.0	-0.038	2.9	-0.306	4.6	·	·
Cc1ccc2c(c1)N(CC(=O)NCc1cccs1)C(=O)CO2	·	116.6	0.175	9.9	-0.216	-16.4	·	·
O=C(Nc1ccccc1N1CCN(C(=O)c2ccc(Cl)cc2)CC1)c1cc2ccccc2o1	7.9	90.1	2.78*	4.0	4.58*	-3.1	-20.4	?
COc1cc(NC(=O)c2cccc3c2C(=O)N(Cc2cccnc2)C3)cc(OC)c1OC	-4.8	93.7	-0.944	8.2	3.21*	-5.7	-17.6	-23.5
COCCCN(C(=O)Nc1ccccc1)C(C)c1ccncc1 (stereo not given)	-0.3	97.2	0.267	10.6	0.125	5.6	·	·
SMILES	JNK3 inh	Her2 expr inh	M1 antagonist	FXIIa inh mix	M1 ag	FXIa inh mix	M1 ag confirm	M4 ag counter
O=C(c1ccc2nc(-c3ccco3)c(-c3ccco3)nc2c1)N1CCN(c2ccccc2)CC1	1.4	68.4	-1.16	0.5	5.66*	0.6	·	·
CSc1nnc(-c2cccs2)n1-c1ccccc1	5.5	97.7	0.443	2.2	0.619	-3.7	·	·
COCCOC(=O)c1c(C)oc2ccc(OC(=O)c3c(OC)cccc3OC)cc12	9.8	81.1	0.629	13.1	2.19	6.8	·	·
CC1CCCN(C(=O)CSCC(=O)Nc2nc(-c3cccs3)cs2)C1 (stereo not given)	-2.8	92.3	0.161	4.8	6.82*	0.8	-1.2	-34.8
COC(=O)c1ccc(CSc2ncnc3c2nnn3-c2ccc(OC)cc2)o1	-6.8	58.4	0.467	21.2	0.25	7.9	·	·
Nc1nonc1-c1nc2ccccc2n1CC(=O)NC1CCCC1	8.1	105.0	0.0329	5.2	-0.321	4.3	·	·
COc1ccc(S(=O)(=O)N2CCC(C(=O)N3CCCCCC3)CC2)cc1	-3.9	108.4	0.0684	4.0	-0.408	12.1	·	·
Cc1cc(N2CCN(c3ccccc3)CC2)n2nnnc2n1	1.5	81.8	-0.378	0.3	-0.962	11.0	·	·
CCOC(=O)c1ccc(N=C2NC(=O)CS2)cc1	6.2	102.4	-0.0896	-0.1	2.36	5.4	·	·
CCC(C)(C)NC(=O)C(c1ccco1)N(C(=O)Cn1nnc2ccccc21)c1ccc2c(c1)OCO2 (stereo not given)	0.1	101.9	-0.435	-17.5	17.3*	0.6	-31.6*	?
O=C(N1CCOCC1)C1(c2ccccc2)CCCCC1	-3.5	87.7	0.166	5.6	-0.178	-1.1	·	·
CCOC(=O)c1sc2nc(NC(=O)c3cccs3)sc2c1C	1.7	86.9	-2.27	9.2	-0.498	6.1	·	·
CCOC(=O)CCC(NC(=O)c1ccc(NCN2C(=O)CCC2=O)cc1)C(=O)OCC (stereo not given)	-4.2	96.4	-0.221	-6.5	-0.129	4.7	·	·
COc1cc(/C=c2\s/c(=C(/C#N)C(=O)N3CCCC3)n(-c3ccccc3)c2=O)ccc1O	4.1	25.7	-0.43	6.5	48*	8.0	39.6	43.1
C=CCn1c(NC(=O)c2ccccc2Cl)c(C#N)c2nc3ccccc3nc21	8.4	32.6	-0.973	7.0	6.85*	-3.2	30.1	2.63
CCOC(=O)Cc1csc(SCC(=O)c2c(N)n(CC(C)C)c(=O)n(C)c2=O)n1	-0.4	94.6	-2.92*	1.7	8.91*	4.4	-2.62	13.8
CCN(CC(=O)NC1CCCC1)S(=O)(=O)c1ccc(C)cc1	-8.3	74.5	0.275	-1.1	-0.361	-0.3	·	·
CCOC(=O)C1=C(O)CSC1=Nc1ccc(Cl)cc1	0.9	114.7	1.33	-13.1	3.75*	-10.5	?	?
COc1ccc(S(=O)(=O)N(CCCN2CCCC2=O)Cc2cc3c(C)cc(C)cc3[nH]c2=O)cc1	-2.4	99.5	-0.0652	1.1	5.06*	-5.6	·	·
